Nine compounds from PubChem BioAssay (NCI) can be followed below.

About 79,000 compounds went through this panel and 15% of them were active in at least one assay; those are over-represented in the sample as a whole. Unmarked numbers belong to inactive results. Activity calls are given as the source filed them. Cut-off read from the data, not from the text of the source: active = growth inhibition above about 70%; inactive = the rest.

The nature of assay [1]: NCI Yeast Anticancer Drug Screen. Data for the rad50 strain (AID 155).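 Note: 0% = growth of vehicle-only cultures of the same strain.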 The settings on record: S. cerevisiae rad50 strain growth inhibition, hits give high values. The procedure, abridged: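 Cells are treated with compound, grown, and their growth is then scored against vehicle-only cultures of the same repair-deficient yeast strain.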
A short description of assay [2]: NCI Yeast Anticancer Drug Screen. Data for the mec2-1 strain (AID 157). Conditions: S. cerevisiae mec2-1 strain, hits give high values. The procedure, abridged:
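Mutant yeast (mec2-1) grown with compound; growth inhibition relative to vehicle control reported.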

A short description of assay [3]: NCI Yeast Anticancer Drug Screen. Data for the sgs1 mgt1 strain (AID 161).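 Note: 0% = growth of cultures given vehicle only.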 Conditions: S. cerevisiae sgs1 mgt1 strain, hits give high values. The procedure, abridged: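 Growth of a repair-deficient yeast mutant was monitored after compound treatment and expressed as inhibition relative to vehicle-treated cultures.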
Assay [4] in a line: NCI Yeast Anticancer Drug Screen. Data for the cln2 rad14 strain (AID 165).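 Note: 0% = growth equal to vehicle treated cultures.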 The settings on record: S. cerevisiae cln2 rad14 strain, hits give high values. The procedure, abridged:
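Readout is yeast growth inhibition versus vehicle-treated controls, using a strain with cln2 and rad14 alterations exposed to compound.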

Assay [5] in a line: NCI Yeast Anticancer Drug Screen. Data for the bub3 strain (AID 167). Conditions: S. cerevisiae bub3 mutant strain, hits give high values. The procedure, abridged:
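Part of a panel of yeast mutants defective in DNA damage repair or cell cycle regulation. Each strain is grown with compound, and inhibition is calculated relative to solvent-treated cultures.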

The nature of assay [6]: NCI Yeast Anticancer Drug Screen. Data for the mlh1 rad18 strain (AID 175). The settings on record: S. cerevisiae mlh1 rad18 strain growth inhibition, hits give high values. Put shortly:
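Genetically defined yeast (DNA repair-deficient) exposed to compounds; growth inhibition determined relative to vehicle.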

Where [7] appears, read: at 5.0 µM (retest, dose inferred, filed as 0.5).
[8] abbreviates: at 50.0 µM (retest, dose inferred, filed as 5.0).

With `CCCCC(CC)CNP(=S)(NCC(CC)CCCC)NCC(CC)CCCC` (configuration not stated), the growth inhibition in assay [1] (setting [7]) is -3%; in assay [1] (setting [8]) it was 37%; in assay [1] (at 50.0 µM) it was 58.9%; in assay [2] (setting [7]) it was -3%; in assay [2] (setting [8]) it was 30%; in assay [2] (at 50.0 µM), 9.55%. Moreover, the growth inhibition in assay [3] (setting [7]) was -4%; in assay [3] (setting [8]), 27%; in assay [3] (at 50.0 µM), 6.25%; in assay [4] (setting [7]), -2%; in assay [4] (setting [8]), 20%; in assay [4] (at 50.0 µM), 35.8%. Further, the growth inhibition in assay [5] (setting [7]) was -5%; in assay [5] (setting [8]) it was 37%; in assay [5] (at 50.0 µM), 13.4%; in assay [6] (setting [7]), -5%; in assay [6] (setting [8]), 33%; in assay [6] (at 50.0 µM), 69.1%.

As for `CC(C)=[CH][Sb]([Br])([CH]=C(C)C)([CH]=C(C)C)[c]1ccccc1`, the growth inhibition in assay [1] (setting [7]) was -9%; in assay [1] (setting [8]), 8%; in assay [1] (at 50.0 µM), 56.5%; in assay [2] (setting [7]) it was -14%; in assay [2] (setting [8]), 27%; in assay [2] (at 50.0 µM), 45.8%. In addition, the growth inhibition was -14% in assay [3] (setting [7]); 16% in assay [3] (setting [8]); 32.5% in assay [3] (at 50.0 µM); -19% in assay [4] (setting [7]); 6% in assay [4] (setting [8]); -11.8% in assay [4] (at 50.0 µM). For the same compound, the growth inhibition in assay [5] (setting [7]) is -3%; in assay [5] (setting [8]), 22%; in assay [5] (at 50.0 µM) it was 64.9%; in assay [6] (setting [7]), -11%; in assay [6] (setting [8]), 10%; in assay [6] (at 50.0 µM) it was 40.5%.

With `COc1ccc2c(c1O)C13CCN(C)C(C2)C12C=CC(=O)C3c1c(O)ccc(O)c12` (configuration not stated), the growth inhibition in assay [1] (setting [7]) was -2%; in assay [1] (setting [8]), 59%; in assay [1] (at 50.0 µM) it was 76.7% (active); in assay [2] (setting [7]) it was 13%; in assay [2] (setting [8]), 66%; in assay [2] (at 50.0 µM) it was 66.5%. Further, the growth inhibition in assay [3] (setting [7]) is 17%; in assay [3] (setting [8]) it was 77% (active); in assay [3] (at 50.0 µM) it was 89.3% (active); in assay [4] (setting [7]) it was -2%; in assay [4] (setting [8]) it was 41%; in assay [4] (at 50.0 µM) it was 72.5% (active). Further, the growth inhibition was -8% in assay [5] (setting [7]); 55% in assay [5] (setting [8]); 48.7% in assay [5] (at 50.0 µM); 17% in assay [6] (setting [7]); 88% (active) in assay [6] (setting [8]); 84.5% (active) in assay [6] (at 50.0 µM).

On to `O=C(CCl)Nc1cccc(Cl)c1`, for which the growth inhibition in assay [1] (setting [7]) was 3%; in assay [1] (setting [8]), 80% (active); in assay [1] (at 50.0 µM), 92.4% (active); in assay [2] (setting [7]), 2%; in assay [2] (setting [8]), 50%; in assay [2] (at 50.0 µM), 89.5% (active). Also, the growth inhibition in assay [3] (setting [7]) was 1%; in assay [3] (setting [8]), 68%; in assay [3] (at 50.0 µM), 87.5% (active); in assay [4] (setting [7]), 2%; in assay [4] (setting [8]), 33%; in assay [4] (at 50.0 µM), 67.8%. Further, the growth inhibition in assay [5] (setting [7]) was 10%; in assay [5] (setting [8]), 78% (active); in assay [5] (at 50.0 µM), 94.4% (active); in assay [6] (setting [7]) it was 2%; in assay [6] (setting [8]), 78% (active); in assay [6] (at 50.0 µM), 95% (active).

On to `O=P(Nc1cccc(Cl)c1)(Oc1ccccc1)N(CCCl)CCCl` (configuration not stated), for which the growth inhibition in assay [1] (setting [7]) is 40%; in assay [1] (setting [8]), 40%; in assay [1] (at 50.0 µM) it was 90.2% (active); in assay [2] (setting [7]), 30%; in assay [2] (setting [8]) it was 30%; in assay [2] (at 50.0 µM), 90.2% (active). The growth inhibition in assay [3] (setting [7]) was 43%; in assay [3] (setting [8]), 43%; in assay [3] (at 50.0 µM) it was 92.1% (active); in assay [4] (setting [7]), 20%; in assay [4] (setting [8]) it was 20%; in assay [4] (at 50.0 µM), 89.8% (active). The growth inhibition in assay [5] (setting [7]) is 26%; in assay [5] (setting [8]) it was 26%; in assay [5] (at 50.0 µM), 88.7% (active); in assay [6] (setting [7]) it was 21%; in assay [6] (setting [8]), 21%; in assay [6] (at 50.0 µM), 88.2% (active).

Take `COC1OC(COC(C)=O)C(OC(C)=O)C(OC(C)=O)[C]1(OC(C)=O)[Hg][O]C(C)=O` (configuration not stated): the growth inhibition in assay [1] (setting [7]) is 99% (active); in assay [1] (setting [8]) it was 99% (active); in assay [1] (at 50.0 µM), 99.3% (active); in assay [2] (setting [7]), 100% (active); in assay [2] (setting [8]) it was 100% (active); in assay [2] (at 50.0 µM) it was 98.5% (active). For the same compound, the growth inhibition in assay [3] (setting [7]) is 99% (active); in assay [3] (setting [8]) it was 99% (active); in assay [3] (at 50.0 µM) it was 99.7% (active); in assay [4] (setting [7]), 99% (active); in assay [4] (setting [8]) it was 98% (active); in assay [4] (at 50.0 µM), 99.4% (active). The growth inhibition in assay [5] (setting [7]) is 99% (active); in assay [5] (setting [8]), 99% (active); in assay [5] (at 50.0 µM), 97.8% (active); in assay [6] (setting [7]), 99% (active); in assay [6] (setting [8]), 99% (active); in assay [6] (at 50.0 µM) it was 99.7% (active).

For `CCC(C)(C)c1ccc(OP(=S)(S)Oc2ccc(C(C)(C)CC)cc2)cc1`, the growth inhibition in assay [1] (setting [7]) was -1%; in assay [1] (setting [8]) it was 92% (active); in assay [1] (at 50.0 µM), 88.5% (active); in assay [2] (setting [7]), 3%; in assay [2] (setting [8]) it was 96% (active); in assay [2] (at 50.0 µM) it was 68.7%. Besides, the growth inhibition in assay [3] (setting [7]) was -7%; in assay [3] (setting [8]) it was 95% (active); in assay [3] (at 50.0 µM), 94.9% (active); in assay [4] (setting [7]) it was 4%; in assay [4] (setting [8]), 90% (active); in assay [4] (at 50.0 µM) it was 90.7% (active). In addition, the growth inhibition in assay [5] (setting [7]) is -1%; in assay [5] (setting [8]) it was 94% (active); in assay [5] (at 50.0 µM), 31.5%; in assay [6] (setting [7]), -4%; in assay [6] (setting [8]), 95% (active); in assay [6] (at 50.0 µM), 90.5% (active).

Take `CN1CC(Br)(Br)C(=O)N(C)C1=O`: the growth inhibition is 18% in assay [1] (setting [7]); 99% (active) in assay [1] (setting [8]); 89.8% (active) in assay [1] (at 50.0 µM); 2% in assay [2] (setting [7]); 100% (active) in assay [2] (setting [8]); 93.3% (active) in assay [2] (at 50.0 µM). The growth inhibition in assay [3] (setting [7]) is -9%; in assay [3] (setting [8]), 99% (active); in assay [3] (at 50.0 µM), 92.8% (active); in assay [4] (setting [7]), -4%; in assay [4] (setting [8]), 99% (active); in assay [4] (at 50.0 µM) it was 93.4% (active). The growth inhibition was -18% in assay [5] (setting [7]); 100% (active) in assay [5] (setting [8]); 92.9% (active) in assay [5] (at 50.0 µM); 2% in assay [6] (setting [7]); 100% (active) in assay [6] (setting [8]); 88% (active) in assay [6] (at 50.0 µM).

Take `CC1(C)OCC(COC(=O)C=[N+]=[N-])O1` (configuration not stated): the growth inhibition in assay [1] (setting [7]) was 0%; in assay [1] (setting [8]), -10%; in assay [1] (at 50.0 µM), 2.75%; in assay [2] (setting [7]), 0%; in assay [2] (setting [8]), -7%; in assay [2] (at 50.0 µM), 0.75%. Also, the growth inhibition in assay [3] (setting [7]) was 11%; in assay [3] (setting [8]) it was -4%; in assay [3] (at 50.0 µM) it was -7.5%; in assay [4] (setting [7]), -3%; in assay [4] (setting [8]), -14%; in assay [4] (at 50.0 µM), -6.95%. The growth inhibition in assay [5] (setting [7]) is 2%; in assay [5] (setting [8]) it was -3%; in assay [5] (at 50.0 µM), -2.25%; in assay [6] (setting [7]) it was -2%; in assay [6] (setting [8]), -14%; in assay [6] (at 50.0 µM), 42.5%.
